High-throughput results as filed in PubChem BioAssay.
Shown are actives, neighbours in structure and some others; about 3.7% of the full set was active somewhere.
V-ATPase pHluor – alters yeast V-ATPase proton transport | S. cerevisiae, pHLuorin cytosolic pH fluorescence | response, % at 10 µM | 350,000 tested, 0.37% active | AID 504577; in the data active = response mostly above about 7.3%, no sharp cut-off; inactive = mostly below about 5.4%; also: actives read high
tim23-1 inh – tim23-1 yeast growth inhibition; S. cerevisiae tim23-1 growth, BacTiter-Glo luminescence, 24 h; inhibition, % at 20 µM; 330,000 tested, 1.3% active; AID 463212;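 active = growth inhibition of the mutant yeast at or above 50%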;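 also: temperature-sensitive mutant grown at 25 °C; plate controls were DMSO-treated mutant yeast for no effect and medium wells lacking yeast for full effect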
PfHsp90 yeast 2 – inhibits growth of yeast expressing Plasmodium falciparum Hsp90. 310,000 tested, 0.32% active. inhibition, % at 9.4 µM. S. cerevisiae expressing PfHsp90, BacTiter-Glo ATP, 48 h; yeast lacking PDR1 and PDR3 efflux regulators;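 active = every replicate shows inhibition above about 80%, whatever the replicate mean, limit read from the data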;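 also: 0% = DMSO neutral controls and 100% = 20 µM radicicol positive controls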
TIM10 inh – TIM10 yeast growth inhibition; 330,000 tested, 1.4% active; inhibition, % at 10 µM; S. cerevisiae TIM10 strain growth, BacTiter-Glo luminescence, 24 h; AID 463195;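 active = inhibition of 40% or more at the single tested concentration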;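 also: wild-type TIM10 isogenic control strain grown at permissive 25 °C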
tim10-1 inh – tim10-1 yeast growth inhibition | S. cerevisiae tim10-1 ts strain growth, BacTiter-Glo, 24 h | inhibition, % at 20 µM | 330,000 tested, 2.2% active | AID 463190;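 active = inhibition of at least 40%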;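 also: mutant grown at 25 °C; 0% = DMSO wells with yeast and 100% = wells holding no yeast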
tim10-1 conf – confirmation of tim10-1 mutant yeast growth inhibitors; shares compounds with tim10-1 inh; S. cerevisiae tim10-1 ts strain growth, BacTiter-Glo, 24 h; inhibition, % at 20 µM; 7,400 tested, 56% active;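 active = inhibition of yeast growth at or above a set limit in either of two repeat tests at 20 µM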;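 also: tim10-1 mutant grown at permissive 25 °C to find synthetic lethal compounds; 0% = DMSO yeast wells and 100% = medium wells without yeast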
* hit, by the source's call; . = no result given; ! = not confirmed by another sample.

SMILES	V-ATPase pHluor	tim23-1 inh	PfHsp90 yeast 2	TIM10 inh	tim10-1 inh	tim10-1 conf
CCCCCN(C(=O)CCC(=O)OCC(=O)NCc1cccc(OC)c1)c1c(N)n(CCCC)c(=O)[nH]c1=O	0	8	-13	20	-3	.
Brc1ccc(CSc2nnc(-c3ccccn3)n2Cc2ccco2)cc1	-1	37	.	28	40*	33*
Cc1c(C(=O)c2ccc(N(C)C)cc2)c2ccccn2c1CCC#N	0	16	-6	20	40*	12
COc1cc(N=c2ssnc2Cl)c(OC)cc1Cl	0	45	91*!	13	42*!	51*
CCCCC(=O)NC(c1ccc(Cl)cc1Cl)c1ccc2cccnc2c1O (stereo unspecified)	6	-4	-78	-65	2	.
COCCN1CCn2c(nc3cc(NC(=O)c4cccs4)ccc32)C1	2	38	-2	24	-5	.
CCc1ccc(/C=C/c2c([N+](=O)[O-])c(=O)n(C)c(=O)n2C)cc1	-3	41	16	39	40*	35*
CCS(=O)(=O)c1nc(S(=O)(=O)c2ccc(Cl)cc2)c(NCCN2CCOCC2)s1	-1	11	15	4	-11	.
CC(C)(C)c1ccc(OCc2ccc(C(=O)NCc3cccnc3)o2)cc1	-4	12	-14	-1	33	.
Cc1ccnc(NC(=S)N2CCN(c3cccc(C(F)(F)F)c3)CC2)c1	-1	39	-19	39	43*	24
Cc1ccc(F)c(NC(=O)c2c(-c3ccccc3)noc2C)c1	-1	38	-27	12	47*	43*
CSc1ncccc1C(=O)OCC(=O)Nc1cccc(S(=O)(=O)N2CCOCC2)c1	-1	18	-7	3	11	.
Cc1ccc(-c2nn(-c3ccccc3)cc2C(=O)N2CCOCC2)cc1	-3	36	-1	32	40*	24
CSc1ccc(/C=C/C(=O)c2ccc(NC(C)=O)cc2)cc1	-1	17	13	24	16	.
O=C(O)c1ccc(N2C(=O)c3ccccc3C2=O)cc1[N+](=O)[O-]	2	.	.	.	.	.
CC(C)Cn1c(=O)c2c(nc3n2CCCN3Cc2ccccc2)n(C)c1=O	1	28	-9	15	42*	28
CCc1ncc(CO)n1Cc1cccc2ccccc12	0	.	.	.	.	.
O=S(=O)(c1ccccc1)N1CCCCC1CCc1ccccc1 (stereo unspecified)	3	.	.	.	.	.
CCCCCCNC(=O)O[C@H]1C[C@H](C(=O)OC)[C@H](C(=O)OC)C2CN(S(=O)(=O)c3ccc(C)cc3)C[C@@]21O (stereo partly specified)	-2	.	.	.	.	.
CCCc1[nH][nH]c(=O)c1C(c1ccc(Cl)cc1)C(C#N)C#N (stereo unspecified)	2	42	0	36	46*	24
COc1ccc(C(=O)NNc2ccccc2)cc1	0	13	8	-3	-16	.
COc1ccc(S(=O)(=O)N/N=C(/C)c2ccc(Cl)cc2)cc1	-2	45	.	32	52*	44*
CC1CCN(S(=O)(=O)c2ccc(NC(=O)Cc3cccs3)cc2)CC1	5	28	.	36	54*	36*
CCOC(=O)c1ccc(NC(=O)c2nc(S(=O)(=O)Cc3ccccc3)ncc2Cl)cc1	-1	31	9	0	55*	21
C[C@]12CCC(=O)CC1CCC1C2CC[C@@]2(C)C1CC[C@@]21CCO1 (stereo partly specified)	0	32	-4	-8	28	.
SMILES	V-ATPase pHluor	tim23-1 inh	PfHsp90 yeast 2	TIM10 inh	tim10-1 inh	tim10-1 conf
COc1ccc(/C=N/Nc2nc(Nc3ccccc3)nc(N3CCCC3)n2)cc1[N+](=O)[O-]	4	0	13	8	-8	.
Cc1cc(NC(=O)NC(=O)c2cccc(OC(F)(F)C(F)F)c2)n[nH]1	-3	7	-17	14	7	.
CCN(CC(=O)Nc1c(F)cccc1F)C(=O)CCc1nc2cc(S(=O)(=O)N3CCOCC3)ccc2n1C	2	8	-19	-1	2	.
C(=N\n1cnnc1)/c1cn(Cc2ccccc2)c2ccccc12	-1	27	-15	25	49*	-21
Cc1cc(NCCC(C)C)n2nc(C)c(-c3ccccc3)c2n1	6	28	-1	14	45*	26
O=C(/C(N=Nc1cccc(C(F)(F)F)c1)=C(/O)c1cccs1)C(F)(F)F	1	41	-6	0	40*	31*
CCCCN1c2ccccc2N(CCCO)c2cc(C)nnc21	1	16	0	8	45*	21
O=C(N[C@@H](Cc1ccccc1)C(=O)OCc1ccccc1)c1ccco1	-1	30	.	-2	10	.
N#C/C(=N\Nc1cccc2ccccc12)c1nnc2n1CCCCC2	-1	15	18	9	40*	16
CC(C)C(=O)N1CCC2(CC1)Oc1ccc(F)cc1C(=O)C21CC(c2ccc(Cl)cc2)=NO1 (stereo unspecified)	-4	6	.	-16	47*	22
CSCCC(NC(=O)COc1ccccc1)C(=O)N1CCCC(C)C1 (stereo unspecified)	2	9	-9	9	8	.
Cc1cc(C)n2nc(SC(C)C(=O)N(C)c3ccccc3)nc2n1 (stereo unspecified)	-2	3	-1	-4	12	.
CC(=O)c1ccc(S(=O)(=O)N2CCN(CC(=O)Nc3ccccc3C(=O)NC3CC3)CC2)cc1	2	16	.	2	2	.
c1ccc(CN2CCC(N3CCN(Cc4ccc5c(c4)OCO5)CC3)CC2)cc1	2	-23	1	-2	-16	.
CSc1nsc(/C=C/Nc2ccc(O)cc2C)c1C#N	1	27	-5	18	46*	21
COc1ccc(N2CCC(CNC(=O)Nc3ccccc3)C2)cc1 (stereo unspecified)	-3	24	-6	14	41*	33*
CCc1cccc(NC(=O)CN(c2ccc(C)cc2)S(=O)(=O)c2c(C)noc2C)c1	-1	35	7	33	49*	36*
CCCC/C(O)=C1\C(=O)CC(C)(C)CC1=Nc1ccccc1OC	7	31	23	26	41*	26
COc1ccc(CC(=O)O/N=C(\N)Cc2ccc([N+](=O)[O-])cc2)cc1	5	29	-4	28	43*	63*
O=C(c1ccoc1)N1CCC2(CC1)Oc1ccc(Cl)cc1C(=O)C21CC(c2ccc(Cl)cc2)=NO1 (stereo unspecified)	0	30	18	27	54*	41*
O=C1CN(C(=O)/C=C/c2cccc(Cl)c2)c2ccccc2N1	0	22	2	27	41*	34*
CCN(C(=O)COC(=O)Cc1c[nH]c2ccccc12)c1c(N)n(Cc2ccccc2)c(=O)[nH]c1=O	4	-1	-1	7	-7	.
Cc1cc(C)nc(NC(=O)c2ccc([N+](=O)[O-])o2)n1	-2	25	-5	15	36	.
COc1cc(C(c2c(C)[nH][nH]c2=O)c2c(C)[nH][nH]c2=O)ccc1OCc1ccc([N+](=O)[O-])cc1	1	21	.	26	57*	51*
Cc1ccc(NC(=S)NCCc2ccc(F)cc2)c(C)c1	3	30	31	35	25	.
